Screening results deposited in PubChem by several laboratories.
Measles CPE: protection of cells from measles virus | protection (pct of control), % at 4 µM | 140,000 tested, 1.5% active | Measles virus-infected cells, CPE protection, absorbance; in the data active = protection mostly above about 24%, no sharp cut-off; inactive = mostly below about 26%
Insulin prom inh: TRM-6 insulin promoter activity inhibition; TRM-6 cells (human fetal islet line), insulin promoter-eGFP reporter, imaging; reporter expression induced with tamoxifen; 130,000 tested, 0.9% active; inhibition, % at 2 µM;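 active = inhibition above the mean plus 3 SD, with well images judged a real hit on visual review, cut at about 60% in these data, passing the limit was not always enough; inconclusive = inhibition over the cutoff but images rejected on review; inactive = inhibition not above the cutoff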
ROMK primary: human ROMK K+ channel modulation, primary screen; B-score at 10 µM; 130,000 tested, 2% active; Tet-inducible ROMK, thallium flux fluorescence; actives lie on both sides; P48048;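 active = signal ratio slope over the read window, or its plate-corrected B-score, at least 3 SD from the plate mean, either direction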;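 also: B-score of the F/F0 ratio slope over 7 to 12 s after thallium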
Target sequence (P48048 whole entry, looked up): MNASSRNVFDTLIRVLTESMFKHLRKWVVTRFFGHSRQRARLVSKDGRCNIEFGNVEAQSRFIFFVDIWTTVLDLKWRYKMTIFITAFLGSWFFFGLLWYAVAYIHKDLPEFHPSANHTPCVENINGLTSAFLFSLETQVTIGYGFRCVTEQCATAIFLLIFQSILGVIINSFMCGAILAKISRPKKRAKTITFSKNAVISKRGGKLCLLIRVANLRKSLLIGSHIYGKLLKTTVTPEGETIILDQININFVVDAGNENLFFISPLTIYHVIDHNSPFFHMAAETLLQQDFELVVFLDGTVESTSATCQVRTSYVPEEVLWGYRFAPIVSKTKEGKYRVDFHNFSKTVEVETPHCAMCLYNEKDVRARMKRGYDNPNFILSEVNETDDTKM
sdo1 growth: sdo1-depleted yeast growth rescue; S. cerevisiae sdo1-depleted JHY4D growth rescue, OD600 30 h; stronger effect = higher value; pdr5 snq2 efflux-pump mutant strain; z-score at 10 µM; 140,000 tested, 0.21% active; AID 817;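 active = z-score above 3 at both the 24 hr and the 30 hr optical density reads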
ROMK hit retest: retested hit modulating human ROMK potassium channel | shares compounds with ROMK primary | ROMK thallium flux, fluorescence ratio; stronger effect = lower value | normalized thallium flux (F/F0 slope) at 10 µM | 3,000 tested, 54% active | AID 1917;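 active = Flux at 10 µM at least 3 SD below or above vehicle control mean in one or both replicates; inconclusive = no clear call, values can overlap the other calls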
Large screens that a line does not name were inactive (follow-up assays come after a bar, where shown). Sampled rows, rich in hits. Any-hit rate of the full collection: about 3%.

CCCCn1c(SCC(=O)Nc2cc(C)on2)nnc1-c1ccco1	ROMK primary 3.22 | ROMK hit retest inactive
O=C(Nc1ccc2snnc2c1)N1CCOCC1	none (no result: Insulin prom inh, ROMK primary) | ROMK hit retest inconclusive
COc1ccccc1/C=C\C(=O)NCC(=O)N/N=C(\C)Cc1ccccc1	none (no result: Measles CPE, Insulin prom inh, sdo1 growth)
N#C/C(=C\c1cccnc1)C(=O)Nc1cccc2ccccc12	ROMK primary -2.45 | ROMK hit retest 0.0459
COc1ccc(CN(C)C2CCCCC2)c(C)c1C	ROMK primary -4.04 | ROMK hit retest 0.0677
CCCCOc1ccc(CC2CCC(=O)NC2=O)cc1 (configuration not stated)	none (no result: Measles CPE, sdo1 growth)
COc1ccc(CCn2c(Br)nc3c2c(=O)[nH]c(=O)n3C)cc1	none (no result: ROMK primary)
CCn1c(O)c(/C=N/N=C2CCCCC2)c2cc(C3=NNC(=O)CC3)ccc21	none (no result: Measles CPE, Insulin prom inh, ROMK primary, sdo1 growth) | ROMK hit retest 0.0665
Cc1cc(NC(=O)CCCn2cc([N+](=O)[O-])cn2)n(Cc2ccc(F)cc2)n1	none (no result: Measles CPE, Insulin prom inh, sdo1 growth)
CCSc1ncnc2c1sc1nc(-c3ccco3)c3c(c12)CC(C)(C)OC3	none (no result: ROMK primary) | ROMK hit retest inactive
COc1cnc(-c2ccccn2)nc1Sc1ccc(C)cc1	ROMK primary -4.44 (no result: Measles CPE, sdo1 growth) | ROMK hit retest inconclusive
CSc1nc(N)nc(SCC(=O)OC(C)C)c1C#N	none
CCc1cc2c(NCc3ccco3)ncnc2s1	ROMK primary -3.92 | ROMK hit retest inactive
CCC1=NN(C(=O)CCc2ccc3c(c2)OCO3)C(O)(C(F)(F)F)C1 (configuration not stated)	none (no result: Measles CPE, Insulin prom inh, sdo1 growth)
CCOC(=O)N1CCN(C(=O)Nc2cccc(Cl)c2)CC1	none (no result: Insulin prom inh)
O=C(/C=C/c1ccccc1)CC(O)(c1ccccc1)C(F)(F)F (configuration not stated)	ROMK primary -4.8 | ROMK hit retest 0.052
COc1ccc(CCNC(=O)CNS(=O)(=O)c2cccs2)cc1OC	none
COCCNC(=O)/C(C#N)=C/c1cccc(/C=C(\C#N)C(=O)NCCOC)c1	none (no result: ROMK primary) | ROMK hit retest 0.0373
COC(=O)c1ccc(C2C(C(C)=O)=C(O)C(=O)N2CCO)cc1 (configuration not stated)	none (no result: Insulin prom inh)
COC(=O)c1ccc(C(=O)OC)c(NC(=O)COC(=O)C2CC2C)c1 (configuration not stated)	none
CC1(C)Cc2c(C#N)c(SCCOc3ccccc3)nc(N3CCOCC3)c2CO1	none (no result: ROMK primary) | ROMK hit retest inconclusive
CCCCc1ccc(NC(=S)Nc2ccc(Cl)c(S(=O)(=O)N(C)C)c2)cc1	none
Cc1[nH]n(-c2ccc(C(=O)O)cc2)c(=O)c1CCO	ROMK primary 3.75 (no result: Measles CPE, sdo1 growth) | ROMK hit retest inactive
CC(=O)C1=C(O)C(=O)N(Cc2ccco2)C1c1ccc(F)cc1 (configuration not stated)	none (no result: ROMK primary)
O=C(COC(=O)/C=C/c1ccccc1[N+](=O)[O-])Nc1ccc(OCc2ccccc2)cc1	none
COc1ccccc1-c1cc(C(F)(F)F)nc(S(=O)(=O)CCCC(=O)N2CCOCC2)n1	ROMK primary -3.39 | ROMK hit retest inconclusive
CC(C)(C)n1nnnc1C(c1cccc(C#N)c1)N1CCCc2ccccc21 (configuration not stated)	ROMK primary -3.96 | ROMK hit retest 0.0646
OC(COC(c1ccccc1)c1ccccc1)CN1CCOCC1 (configuration not stated)	none (no result: Measles CPE, sdo1 growth)
N#C/C(=C\c1cccs1)C(=O)c1ccccc1Cl	none (no result: Measles CPE, Insulin prom inh, ROMK primary, sdo1 growth) | ROMK hit retest 0.052
CCOC(=O)NC(=O)C(=CNc1ccc(C)cc1)C(=O)NC(=O)OCC	none
O=C(Cc1ccc(Cl)cc1)N/N=C1\CCCc2ccccc21	none (no result: ROMK primary)
O=C(Nc1ccc(O)c(-c2nc3ccccc3o2)c1)C1(c2ccc(Br)cc2)CCCC1	none (no result: Insulin prom inh, ROMK primary) | ROMK hit retest inactive
O=C(NCC1CCCO1)C1CCCN(c2ncccn2)C1 (configuration not stated)	none (no result: ROMK primary) | ROMK hit retest inactive
C=CSc1sc(Cl)c(N2CCOCC2)c1[N+](=O)[O-]	none (no result: Measles CPE, sdo1 growth)
Nc1c(-c2ccccc2)c(CSc2nc3ccccc3[nH]2)nn1-c1ccc(C(=O)O)cc1	none (no result: Insulin prom inh, ROMK primary)
COc1cc(C(=O)O)nc2ccc([N+](=O)[O-])cc12	none (no result: Measles CPE, sdo1 growth)
CCN(Cc1ccncc1)C(=O)C1CCN(S(=O)(=O)c2cccs2)CC1	none
CCn1c(O)c(N=N)c2ccccc21	none (no result: Measles CPE, Insulin prom inh, sdo1 growth)
CCCN(CC(=O)Nc1cc(Cl)ccc1Cl)C(=O)/C=C/c1ccco1	none (no result: Insulin prom inh, ROMK primary)
COC(=O)c1[nH]c2ccc(F)cc2c1NS(=O)(=O)c1ccc(OC)cc1	none | ROMK hit retest inactive
N#C/C(=C\c1cccnc1)C(=O)NC1CCCCC1	ROMK primary -5.27 | ROMK hit retest 0.036
CN1C(C(=O)c2ccccc2)=C(N)c2ccccc2S1(=O)=O	ROMK primary 3 (no result: Measles CPE, Insulin prom inh, sdo1 growth) | ROMK hit retest 0.0663
COc1ccc(C2/C(=C(\O)c3ccc4c(c3)OCCO4)C(=O)C(=O)N2CCCN(C)C)cc1 (configuration not stated)	none
